Measured values as given in PubChem BioAssay (NCATS).
Inconclusive results are not listed. Calls of active or inactive are those of the source. Calls come from the whole dose curve; as a rule, active = well fitted inhibition curve with a large enough effect; inconclusive = small, poorly fitted or top-dose-only effect; inactive = no such curve, though single readings can be large or run the other way.

target: Nuclear receptor ROR-gamma (Homo sapiens) (UniProt P51449); assay: qHTS assay for small molecule antagonists of the retinoid-related orphan receptor gamma (ROR-gamma) signaling pathway (AID 651802); details: ROR-gamma antagonist cell reporter assay; series mostly up to 92.2 µM; activity change, negative = inhibition: at the top concentration; note: nearly all actives have a fitted effect of over 60% in size;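 for activity change, negative = inhibition: luciferase reporter luminescence driven by ROR response element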
Sequence (P51449 whole entry, looked up): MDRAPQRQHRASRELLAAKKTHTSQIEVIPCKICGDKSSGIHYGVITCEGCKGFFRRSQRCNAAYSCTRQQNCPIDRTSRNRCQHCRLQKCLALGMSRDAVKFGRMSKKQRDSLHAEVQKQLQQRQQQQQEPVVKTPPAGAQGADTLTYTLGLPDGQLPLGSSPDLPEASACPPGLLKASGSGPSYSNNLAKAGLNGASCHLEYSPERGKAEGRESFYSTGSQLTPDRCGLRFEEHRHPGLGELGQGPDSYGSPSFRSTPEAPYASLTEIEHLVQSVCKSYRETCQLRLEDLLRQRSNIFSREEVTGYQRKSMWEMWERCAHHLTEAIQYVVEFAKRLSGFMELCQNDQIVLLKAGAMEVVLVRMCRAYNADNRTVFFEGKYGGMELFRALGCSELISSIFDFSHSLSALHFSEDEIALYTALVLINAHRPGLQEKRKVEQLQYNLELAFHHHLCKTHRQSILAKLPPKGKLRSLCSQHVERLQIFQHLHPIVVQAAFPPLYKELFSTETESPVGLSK
Procedure, shortened: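 CHO cells with TET-inducible ROR-gamma and RORE-luciferase reporter, dosed then doxycycline-induced. After 16 h at 37C, One-Glo luminescence read; decreased signal indicates antagonism.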
% is set by controls: 0 for no effect and ±100 for the full control effect; potency is the fitted concentration of half-maximal effect.

Structure (SMILES) | activity change, negative = inhibition | Potency
O=c1c(-c2ccc(O)cc2)coc2cc(O)cc(O)c12 | 0.114% (inactive) | 
Cc1cn([C@H]2C=C[C@@H](CO)O2)c(=O)[nH]c1=O |  | inactive
Clc1ccc(C(c2ccccc2Cl)C(Cl)Cl)cc1 (configuration not stated) |  | 33.5 µM (active)
COc1ccc2[nH]cc(CCNC(C)=O)c2c1 | 60.4% (inactive) | 
CC(C)NCC(O)c1ccc(O)c(O)c1 (configuration not stated) | 13.4% (inactive) | 
Nc1ccn([C@H]2CC[C@@H](CO)O2)c(=O)n1 | 10.4% (inactive) | 
Cc1cn([C@H]2C[C@H](N=[N+]=[N-])[C@@H](CO)O2)c(=O)[nH]c1=O | 14.1% (inactive) | 
NCCS(=O)(=O)O | -17.3% (inactive) | 
CCC1(c2ccccc2)C(=O)NCNC1=O | 8.98% (inactive) | 
NS(=O)(=O)c1cc2c(cc1Cl)NCNS2(=O)=O | 25.9% (inactive) | 
Cn1c(=O)c2c(ncn2C)n(C)c1=O | 8.06% (inactive) | 
O=c1[nH]cc(F)c(=O)[nH]1 | -2.56% (inactive) | 
